# Data: ChEMBL document CHEMBL3433997, “St. Jude Leishmania screening dataset” (2016)
# Target: Solute carrier family 2, facilitated glucose transporter member 1 (Homo sapiens) (UniProt P11166)
# Assay: ST_JUDE_LEISH: Cytotoxicity at 2uM final concentration against transgenic Leishmania Mexicana promastigotes LmGLUT1 that are glucose transport deficient and complemented with the human glucose transporter GLUT1. Activity is measured by DNA content using SYBR green in vitro
# Assay type: functional
# Sequence of Solute carrier family 2, facilitated glucose transporter member 1 (Homo sapiens) (P11166 whole entry): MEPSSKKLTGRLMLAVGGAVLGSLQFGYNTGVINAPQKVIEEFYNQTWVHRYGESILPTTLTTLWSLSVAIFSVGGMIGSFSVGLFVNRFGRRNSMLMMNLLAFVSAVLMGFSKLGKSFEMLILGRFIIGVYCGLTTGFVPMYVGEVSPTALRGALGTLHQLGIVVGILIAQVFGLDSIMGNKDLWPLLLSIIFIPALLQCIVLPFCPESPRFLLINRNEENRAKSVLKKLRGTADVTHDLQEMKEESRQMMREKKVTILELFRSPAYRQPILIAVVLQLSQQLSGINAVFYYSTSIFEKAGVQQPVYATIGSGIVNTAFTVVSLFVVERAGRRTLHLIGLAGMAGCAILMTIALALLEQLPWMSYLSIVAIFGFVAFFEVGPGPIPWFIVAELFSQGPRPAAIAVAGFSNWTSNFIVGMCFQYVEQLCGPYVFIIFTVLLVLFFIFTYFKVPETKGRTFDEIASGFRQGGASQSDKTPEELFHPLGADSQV
row,Structure (SMILES),inhibition [%]
1,COc1ccc2ncc(F)c(CCN3CCC(NCc4cc(OC)c5c(c4)OCCO5)CC3)c2n1,7.06
2,O=C(Nc1cccc(-c2ccc(-c3nc4ccccc4[nH]3)cc2)c1)Nc1ccc2c(c1)OCO2,1.14
3,Cc1ccc(/C=C/C(=O)NCCCCCN2CCN(C(=O)Nc3ccc(Cl)c(C(F)(F)F)c3)CC2)cc1,4.47
4,COc1ccccc1CCNc1nc(C)cc(N[C@@H](Cc2ccccc2)C(=O)NCCOc2ccccc2)n1,1.72
5,COc1ccccc1Cn1ccnc1SCC(=O)Nc1cc(C(F)(F)F)ccc1Cl,-2.21
6,Nc1ccnc2ccc(OCCCCCCc3ccccc3)cc12,-1.77
7,COc1ccc(Cc2nc3c(n2C(C)=O)SC(c2ccc(Cl)c(Cl)c2)=NN3C(C)=O)cc1,0.08
8,CC1CN(c2ccc(C(=O)NCC3CC3)cc2NC(=O)OCc2ccccc2)CC(C)O1 (stereo not given),0.19
9,CC(C)CC(=O)N1CCNC[C@@H]1C(=O)NC1CC1,1.66
10,Cc1[nH]c(C)c(-c2ccc(Oc3ccccc3)cc2)c(=O)c1Br,1.44
11,Cc1noc(C)c1-c1cccc(CNCc2cccc(-c3csc(-c4nc5ccccc5[nH]4)c3)c2)c1,2.13
12,Cc1cccc(-c2ccc(NC(=O)C3CCN(Cc4cccc(O)c4)CC3)cc2)c1,0.07
13,CC(=O)c1cccc(NC(=O)N2CCCN(CCCCCNC(=O)/C=C/c3ccc(Cl)c(Cl)c3)CC2)c1,-1.7
14,CCC(C)C(COC(=O)c1cc(OC)c(OC)c(OC)c1)N(C)CCN(C)C(COC(=O)c1cc(OC)c(OC)c(OC)c1)C(C)CC (stereo not given),1.76
15,Cc1cccc2nc(-c3cccc(-c4ccc(NC(=O)c5c[nH]cn5)cc4)c3)[nH]c12,-0.79
